# In all, about 360,000 compounds went through this assay and about 25,000 (6.9%) were called active. Where a call stands in place of a potency, no number is given. Roughly 9% stayed inconclusive and do not appear here. The call rests on the fitted dose curve; in most records, active means well fitted inhibition curve with a large enough effect; inconclusive means small, poorly fitted or top-dose-only effect; inactive means flat fitted curve, though single readings scatter. Only a selection was taken, and actives are over-represented in it overall.
# Target: Luciferin 4-monooxygenase (Photinus pyralis) (UniProt P08659)
# Sequence (P08659 whole entry, looked up): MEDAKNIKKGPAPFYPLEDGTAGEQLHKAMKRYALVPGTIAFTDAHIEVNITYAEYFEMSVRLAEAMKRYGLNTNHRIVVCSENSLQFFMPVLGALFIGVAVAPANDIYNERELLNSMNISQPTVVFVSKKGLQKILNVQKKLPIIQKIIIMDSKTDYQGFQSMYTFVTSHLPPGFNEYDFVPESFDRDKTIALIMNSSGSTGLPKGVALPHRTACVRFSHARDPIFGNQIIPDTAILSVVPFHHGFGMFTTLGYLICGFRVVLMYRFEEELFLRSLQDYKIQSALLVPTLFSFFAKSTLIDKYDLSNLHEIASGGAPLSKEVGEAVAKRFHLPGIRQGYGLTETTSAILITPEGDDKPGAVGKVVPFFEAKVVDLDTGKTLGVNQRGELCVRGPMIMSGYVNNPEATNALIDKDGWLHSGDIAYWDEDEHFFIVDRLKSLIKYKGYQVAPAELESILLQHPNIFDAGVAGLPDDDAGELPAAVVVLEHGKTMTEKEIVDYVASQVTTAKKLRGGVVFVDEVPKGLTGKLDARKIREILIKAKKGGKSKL
# Assay: qHTS profiling assay for firefly luciferase inhibitor/activator using purifed enzyme and Km concentrations of substrates (counterscreen for miR-21 project); further: nearly all actives have a fitted effect of over 55% in size
# Conditions: purified FLuc, luminescence inhibition; series mostly up to 57.5 µM
# Summary of the method: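 Purified P. pyralis luciferase (10nM final) with 10uM D-luciferin and 10uM ATP (Km levels) in 50mM Tris acetate pH 7.5, 10mM Mg acetate, 0.01% Tween-20, 0.05% BSA; qHTS 6-point titration, ~60 µM downward; luminescence read.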
# Potency means the concentration at half of the fitted maximal effect.
row,SMILES,Potency
1,Cc1nn(CC(=O)NCCc2ccccc2)c(=O)c2c1sc1ccccc12,inactive
2,Cc1ccc(NC(=O)NC2CCCCC2)cc1S(=O)(=O)N1CCOCC1,inactive
3,Cc1cccc(NS(=O)(=O)c2ccc([N+](=O)[O-])cc2)n1,inactive
4,Cc1cc(C)c(C#N)c(SCC(=O)N(CC(C)C)C2CCS(=O)(=O)C2)n1 (centres undefined),inactive
5,CCc1noc(C)c1C(=O)N1CCN(S(=O)(=O)c2cccc(C(F)(F)F)c2)CC1,inactive
6,COc1ccc(CNc2nc(-c3ccc(Cl)cc3)nn2S(=O)(=O)c2ccc(C)cc2)cc1,inactive
7,CCOc1cccc(/C=N/NC(=S)NCCN2CCOCC2)c1O,inactive
8,CCOC(=O)c1cc2cc3ccccc3cc2oc1=O,9.53 µM (active)
9,O=C(CSc1nccn1C1CCCC1)Nc1cc(C(F)(F)F)ccc1Cl,inactive
10,O=C(COc1ccc(Cl)cc1)N(Cc1ccco1)Cc1ccco1,inactive
11,CCN1CCCC1CNC(=O)c1cc2cc(OC)c(OC)cc2[nH]1 (centres undefined),inactive
12,CCOc1ccc(N(CC)S(=O)(=O)N2CCCC(C(=O)Nc3ccc(C(C)=O)cc3)C2)cc1 (centres undefined),inactive
13,C/C(=N\Nc1nc(N2CCOCC2)nc(N2CCOCC2)n1)c1ccc([N+](=O)[O-])cc1,inactive
14,CCS(=O)(=O)Nc1cccc(-c2cc(-c3ccccc3)c3cc(C)ccc3n2)c1,inactive
15,COc1ccc(N2CCN(c3cc(C)nc4nncn34)CC2)cc1,inactive
16,Cc1occc1-c1nnc(SCC(=O)NC2(C#N)CCCC2)n1C,inactive
17,O=C(Oc1ccc(-c2nnco2)cc1)c1ccc(F)c(S(=O)(=O)N2CCOCC2)c1,inactive
18,CNS(=O)(=O)c1cccc(C(=O)OCCCC(=O)c2ccccc2)c1,inactive
19,CC(OC(=O)/C=C/c1ccccc1)C(=O)Nc1ccc(C(N)=O)cc1 (centres undefined),inactive
20,COc1ccccc1C(=O)NC(=S)Nc1ccccc1N1CCCCC1,inactive
21,Cc1cc(C)cc(NS(=O)(=O)c2cc3c(cc2C)NC(=O)CO3)c1,inactive
22,COc1ccc(N2CCN(c3nc(-c4ccccc4F)nc4ccccc34)CC2)cc1,inactive
23,CCC(C(=O)Nc1ccc2c(c1)OCCO2)c1ccccc1 (centres undefined),inactive
24,CCn1c(C)c(C)c2cc(C(=O)NCCc3cc(OC)ccc3OC)ccc21,inactive
25,CCCNC(=O)c1ccccc1NC(=O)CSCc1ccc(OC)cc1,inactive

row,SMILES,Potency
1,O=C(NCC(=O)N(Cc1cccs1)C(C(=O)NC1CCCCC1)c1ccco1)c1cccs1 (centres undefined),inactive
2,O=C(Cn1ncc2c3ccccc3n(Cc3ccccc3)c2c1=O)NC1CCCCCC1,inactive
3,O=C(Nc1ccc(-c2csc(Nc3cccc(C(F)(F)F)c3)n2)cc1)c1cccc(C(F)(F)F)c1,inactive
4,CCCN(CCC)CCCNC(=O)Cn1cc2c(n1)-c1c(oc(C(=O)N3CCCC3)c1C)CC2,inactive
5,CCOc1ccc(NC(=O)CC(Cc2ccc(Cl)cc2)C(=O)O)cc1 (centres undefined),inactive
6,O=C(NCC(c1ccco1)S(=O)(=O)c1cccs1)c1ccc(F)cc1 (centres undefined),inactive
7,Nc1cccc(CCc2nc3ccccc3[nH]2)c1,inactive
8,CCc1ccccc1N1C(=O)CN(S(=O)(=O)CC)CC1(C)C(=O)NC1CCCCC1 (centres undefined),inactive
9,O=C(Nc1ccc2c(c1)OCCO2)C1CCCC1,9.53 µM (active)
10,O=C(NCCc1csc(-c2ccccc2)n1)c1ccccc1F,26.9 µM (active)
11,Cc1c(-c2nsc(NC(=O)c3cccc(Cl)c3)n2)nnn1-c1ccccc1C(F)(F)F,12 µM (active)
12,Cc1cc(C)c2oc(C(=O)Nc3ccc(S(=O)(=O)N4CCCCCC4)cc3)cc(=O)c2c1,inactive
13,Nc1c(Cl)cc(S(N)(=O)=O)cc1S(N)(=O)=O,inactive
14,CC(=O)C[C@@H](O)CC(=O)[C@H]1OC(=O)CCCCCCc2ccccc21,inactive
15,COC(=O)c1cc(OC)ccc1-c1ccc(OC)cc1,inactive
16,O=C(Nc1nsc(-c2ccccc2)n1)c1ccncc1,19 µM (active)
17,CCOC(=O)C1CCCN(Cc2nc(N)nc(Nc3ccc(C)cc3)n2)C1 (centres undefined),inactive
18,COC(=O)c1ccccc1NC(=O)c1cnn(-c2ccc(F)cc2)c1-n1cccc1,inactive
19,Cc1cc(NC(=O)COc2ccc(Cl)cc2Cl)n(CCC#N)n1,19 µM (active)
20,COc1ccc(CCNC(=O)CCCn2c(=O)c3ccccc3n(Cc3ccc(F)cc3Cl)c2=O)cc1OC,inactive
21,CCOC(=O)[C@H]1[C@H]2COc3ccc(C)cc3[C@@H]2N2C(=O)CN(Cc3ccc(F)cc3)C(=O)[C@@]12C,inactive
22,Cc1cc(NC(=O)COc2ccc([N+](=O)[O-])cc2)no1,inactive
23,O=C(O)CC/C(=C\c1cc2c(cc1Br)OCO2)c1nc2ccccc2s1,inactive
24,CC(=O)c1cccc(NC(=O)c2cc(C)nn2-c2ccccc2)c1,inactive
25,O=C(c1cc2c(s1)CCC2)N1CCN(c2ccccc2)CC1,inactive

row,SMILES,Potency
1,O=C(/C=C/c1cccc([N+](=O)[O-])c1)OCC(=O)N1CCOCC1,inactive
2,Cc1ccc(C)n1-c1nnc(N2CCC(C(=O)NCc3ccc(F)cc3)CC2)s1,inactive
3,Cc1ccc2cc(C#N)c(SCC(=O)NCC3CCCO3)nc2c1C (centres undefined),inactive
4,COCCCNc1nc2c(-c3cccc(C)c3)nnn2c2ccc(Cl)cc12,inactive
5,CC1CC(C)CN(CCC(=O)Nc2ccc3c(c2)CCC3)C1 (centres undefined),inactive
6,CC(Sc1oc(-c2ccco2)nc1S(=O)(=O)c1ccc(Br)cc1)c1ccccc1 (centres undefined),inactive
7,O=S(=O)(NCc1ccc(Cl)cc1Cl)c1cccs1,inactive
8,Cc1ccc(C(=O)/C=C/Nc2ccc(S(=O)(=O)Nc3onc(C)c3C)cc2)cc1,15.1 µM (active)
9,O=C(NCc1cccnc1)c1cn(-c2ccccc2)nc1-c1cccs1,6.01 µM (active)
10,Cc1ccc(-c2noc(CSc3nnnn3-c3ccccc3)n2)cc1,inactive
11,CCOc1ccc(CCNC(=O)c2cc3c(=O)n(C)c4ccccc4c3n2C)cc1,inactive
12,CCN(CCCNC(=O)Cn1ncc2c3ccccc3n(C)c2c1=O)Cc1ccccc1,inactive
13,Cc1nnc(SCC(=O)NCc2ccccc2Cl)c2nn(-c3ccccc3)c(C)c12,inactive
14,Cc1ccc(OCC(=O)NCCCNC(=O)c2cccnc2)cc1C,inactive
15,CC(C)(C)c1ccc(C(=O)N2CCC(C(=O)N3CCCCC3)CC2)cc1,inactive
16,Cc1cc(C(=O)CCl)c(C)n1CC1COc2ccccc2O1 (centres undefined),inactive
17,Cc1ccc2nc(-c3ccc(SCC(=O)Nc4cc(C)on4)nc3)[nH]c2c1,0.757 µM (active)
18,O=C(Cn1c(-c2cncs2)nc2ccccc21)NC1CCCC1,inactive
19,COc1ccccc1C(CNC(=O)c1cccc(S(=O)(=O)Nc2ccc(F)cc2)c1)N(C)C (centres undefined),inactive
20,Cc1cc(C)n2nc(C(=O)OCC(=O)N(C)CC(=O)Nc3ccc(F)cc3)nc2n1,inactive
21,CC(C)CCNC(=O)c1ccc2c(Cl)c3c(nc2c1)CCC3,0.675 µM (active)
22,CCN(CC)C(=O)CSc1ncnc2c1cnn2-c1ccccc1,16.9 µM (active)
23,CCn1c2ccccc2c2cc(NC(=O)COc3ccc(C)cc3C)ccc21,inactive
24,Cc1ccc(OCc2nc3ccccc3n2C)cc1,3.01 µM (active)
25,Cc1ccc(N(NC(=O)C(C)(C)O)C(=O)c2ccccc2)cc1C,inactive

row,SMILES,Potency
1,COc1cccc(Nc2nnc(SCC(=O)N3CC(=O)Nc4ccccc43)s2)c1,21.3 µM (active)
2,CCS(=O)(=O)N1CCc2cc(C(=O)N3CCN(c4ccccc4OC)CC3)ccc21,inactive
3,Cc1ccc(Nc2nnc(-c3ccc(C)c(S(=O)(=O)N4CCCCC4)c3)c3ccccc23)cc1,inactive
4,Cc1ccc(NC(=O)c2nc(S(=O)(=O)Cc3cccc(C)c3)ncc2Cl)cc1,inactive
5,Cc1ccnc(NS(=O)(=O)c2ccc(NC(=O)c3oc4ccc(F)cc4c3C)cc2)n1,26.9 µM (active)
6,O=C(/C=C/c1cnc2ccccc2n1)NC1CCCCCC1,13.5 µM (active)
7,COc1ccc(-c2csc(-c3c(N)c(C(=O)c4ccc(OC)c(OC)c4)n4ccccc34)n2)cc1,inactive
8,S=C(Nc1cccc(Br)c1)N1CCn2cccc2C1c1cccnc1 (centres undefined),inactive
9,CCCOc1cccc(C(=O)Nc2cccc(NC(=O)c3ccc(C(C)(C)C)cc3)c2)c1,1.69 µM (active)
10,O=C(CSc1ncc(CO)n1Cc1ccc(Cl)cc1)NCc1ccc(F)cc1,inactive
11,Brc1cccc(-c2nnc3n2CCC3)c1,inactive
12,O=C(Nc1cc(C(F)(F)F)ccc1Cl)c1cc2nc3c(c(C(F)(F)F)n2n1)CCCC3,2.69 µM (active)
13,S=C(Cc1ccc(Cl)cc1)N1CCOCC1,inactive
14,COC(=O)c1oc2ccc(Br)cc2c1NC(C)=O,inactive
15,O=C(CCSc1ccccc1)N1CCN(c2ccccc2F)CC1,10.7 µM (active)
16,Cc1cc(C(=O)OCC(=O)Nc2nnc(C(C)C)s2)c2ccccc2n1,inactive
17,CCCC(=O)Nc1ccc2c(c1)nc(CCNC(=O)c1ccco1)n2C,inactive
18,CCOC(=O)c1c(C)nc2c(c1C)c(=O)oc1ccccc12,16.9 µM (active)
19,O=[N+]([O-])c1ccc(N/N=C/c2ccccc2)cc1,19 µM (active)
20,COc1ccccc1CNC(=O)c1ccc(-n2c(C)cc3c2CCCC3)cc1,inactive
21,COc1ccc(-c2c(C)c3ccc(O)c(CN4CCCC4)c3oc2=O)cc1OC,inactive
22,Cc1ccccc1N1CC(c2nc3ccccc3[nH]2)CC1=O (centres undefined),inactive
23,COc1ccccc1CNC(=O)C(=O)NCC(c1cccs1)S(=O)(=O)c1cccs1 (centres undefined),inactive
24,CCN(CC)C(=O)c1nc[nH]c1C(=O)N(C)Cc1ccccc1,inactive
